JMJD2A Tudor inh – JMJD2A Tudor domain (human) inhibition | O75164 | AlphaScreen JMJD2A-Tudor / H3K4me3 peptide binding | Potency, µM (titrated, usually from 114 µM), hits mostly inhibitors | actives 4.4% (n = 390,000); also: nearly all actives have a fitted effect of over 50% in size
12-LOX inh – blocks human arachidonate 12S-lipoxygenase; AID 1671190; P18054; Potency, µM (top dose mostly 108 µM), most hits filed as inhibitors; purified 12hLO, xylenol orange hydroperoxide absorbance; actives 1.1% (n = 580,000)
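Purified human 12hLO at 150 nM in 25 mM Hepes, 0.01% Triton X-100, pH 7.0, preincubated 15 min at room temperature with compound. Reaction started with 40 uM arachidonic acid, 30 min at room temperature. Hydroperoxide measured by Fe-xylenol orange, 573/405 nm absorbance ratio.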
BAZ2B block – BAZ2B (human) inhibition; actives 4.4% (n = 360,000); AID 504333; Potency, µM (titrated, usually from 114 µM), hits mostly inhibitors; AlphaScreen BAZ2B-H3K14Ac peptide displacement; Q9UIF8; also: nearly all actives have a fitted effect of over 60% in size
Target sequence (Q9UIF8 whole entry, looked up): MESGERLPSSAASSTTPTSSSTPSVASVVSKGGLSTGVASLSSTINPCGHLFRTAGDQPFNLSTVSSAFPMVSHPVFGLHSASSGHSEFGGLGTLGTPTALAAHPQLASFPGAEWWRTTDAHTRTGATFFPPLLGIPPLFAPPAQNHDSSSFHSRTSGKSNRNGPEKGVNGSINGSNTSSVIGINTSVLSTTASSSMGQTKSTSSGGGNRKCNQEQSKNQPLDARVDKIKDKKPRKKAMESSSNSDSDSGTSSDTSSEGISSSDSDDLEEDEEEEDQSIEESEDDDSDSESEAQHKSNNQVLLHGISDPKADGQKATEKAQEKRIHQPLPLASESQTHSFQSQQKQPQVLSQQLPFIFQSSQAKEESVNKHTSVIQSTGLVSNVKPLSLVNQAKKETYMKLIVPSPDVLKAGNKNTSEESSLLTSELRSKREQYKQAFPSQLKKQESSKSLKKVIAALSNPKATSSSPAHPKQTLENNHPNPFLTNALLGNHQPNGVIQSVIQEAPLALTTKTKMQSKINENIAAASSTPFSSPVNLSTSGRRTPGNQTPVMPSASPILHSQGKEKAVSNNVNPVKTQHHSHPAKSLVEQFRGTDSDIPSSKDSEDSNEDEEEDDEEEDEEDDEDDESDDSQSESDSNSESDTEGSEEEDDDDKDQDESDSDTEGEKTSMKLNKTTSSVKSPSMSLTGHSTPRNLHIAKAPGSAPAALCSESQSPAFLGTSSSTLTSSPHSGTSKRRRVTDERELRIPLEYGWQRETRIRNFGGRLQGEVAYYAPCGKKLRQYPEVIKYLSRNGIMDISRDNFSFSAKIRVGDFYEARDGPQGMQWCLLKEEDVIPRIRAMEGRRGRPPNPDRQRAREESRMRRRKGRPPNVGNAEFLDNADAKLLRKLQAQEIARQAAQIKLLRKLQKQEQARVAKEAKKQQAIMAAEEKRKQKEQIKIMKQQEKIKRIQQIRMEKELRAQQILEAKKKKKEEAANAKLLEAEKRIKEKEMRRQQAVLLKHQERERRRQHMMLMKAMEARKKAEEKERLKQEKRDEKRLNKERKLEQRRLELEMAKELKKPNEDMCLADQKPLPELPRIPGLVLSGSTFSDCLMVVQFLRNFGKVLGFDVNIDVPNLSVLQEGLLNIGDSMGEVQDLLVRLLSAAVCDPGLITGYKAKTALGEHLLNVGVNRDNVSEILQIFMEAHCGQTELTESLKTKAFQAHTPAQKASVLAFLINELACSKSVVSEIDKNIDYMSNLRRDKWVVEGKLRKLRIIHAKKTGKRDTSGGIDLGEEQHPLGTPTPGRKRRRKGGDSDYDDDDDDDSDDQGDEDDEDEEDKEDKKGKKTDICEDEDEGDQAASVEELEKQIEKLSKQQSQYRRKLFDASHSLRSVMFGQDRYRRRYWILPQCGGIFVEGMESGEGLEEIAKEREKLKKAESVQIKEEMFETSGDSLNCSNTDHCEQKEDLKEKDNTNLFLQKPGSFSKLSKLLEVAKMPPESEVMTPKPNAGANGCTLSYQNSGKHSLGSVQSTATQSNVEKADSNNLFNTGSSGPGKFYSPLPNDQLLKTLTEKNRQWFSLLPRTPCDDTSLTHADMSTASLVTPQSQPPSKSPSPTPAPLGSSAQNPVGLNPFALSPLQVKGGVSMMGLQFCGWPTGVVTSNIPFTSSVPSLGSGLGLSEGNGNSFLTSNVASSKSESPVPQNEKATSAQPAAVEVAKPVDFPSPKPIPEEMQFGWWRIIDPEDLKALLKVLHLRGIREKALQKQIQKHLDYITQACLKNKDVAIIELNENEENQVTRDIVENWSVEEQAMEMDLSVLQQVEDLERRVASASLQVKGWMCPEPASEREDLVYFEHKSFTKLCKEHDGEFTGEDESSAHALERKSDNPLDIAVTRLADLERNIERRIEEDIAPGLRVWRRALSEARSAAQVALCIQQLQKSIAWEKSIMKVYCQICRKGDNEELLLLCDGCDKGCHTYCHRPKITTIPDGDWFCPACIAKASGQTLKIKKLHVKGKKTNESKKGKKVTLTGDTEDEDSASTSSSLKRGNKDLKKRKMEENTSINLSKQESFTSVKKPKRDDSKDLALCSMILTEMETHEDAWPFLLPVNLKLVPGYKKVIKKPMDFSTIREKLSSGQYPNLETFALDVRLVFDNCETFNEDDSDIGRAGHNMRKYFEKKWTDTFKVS
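BAZ2B 50 nM plus b-H3(5-23)K14Ac 50 nM, PBS pH 7.4/0.01% Tween-20, 30 min RT; compound added (max 110 uM), 30 min RT; streptavidin donor/Ni-chelate acceptor beads 10 ug/mL final, 20 min dark; AlphaScreen read.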
G9a block – inhibitors of human histone lysine methyltransferase G9a; Q96KQ7; actives 8.8% (n = 350,000); G9a H3K9 monomethylation, AlphaScreen, 2 h; Potency, µM (series often up to 102 µM), actives largely listed as inhibitors; AID 504332; also: nearly all actives have a fitted effect of over 75% in size
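G9a (20 nM) was preincubated 15 min with compound, then reacted 2 h at room temperature with 500 nM biotin-H3K9 peptide and 20 µM SAM. Monomethyl-H3K9 detected by AlphaScreen using anti-H3K9me1 antibody.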
PLK1 PBD block – blocks phosphopeptide binding to human PLK1 polo-box domain; P53350; Plk1 PBD binding of FITC phosphopeptide, fluorescence polarization; Potency, µM, hits mostly inhibitors; actives 2.8% (n = 360,000); AID 720504; also: series mostly up to about 57 µM; nearly all actives have a fitted effect of over 65% in size
HP1b binding inh – HP1-beta chromodomain-methylated histone interaction inhibition. P83916. AlphaScreen HP1-beta / biotin-H3K9me3 peptide binding. Potency, µM (highest dose often 114 µM), usual class: inhibitors. actives 0.56% (n = 390,000). AID 540317; also: nearly all actives have a fitted effect of over 70% in size
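HP1-beta protein (50 nM final) preincubated 30 min at room temperature with biotinylated H3(1-18)K9me3 peptide (50 nM) in PBS pH 7.4, 0.01% Tween-20, then compound added for 30 min. AlphaScreen streptavidin donor/nickel chelate acceptor beads (10 ug/mL final), 30 min dark, luminescence read.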
Hits are given with their value; i = inactive; ? = inconclusive; nt = no result shown; [ ] = another dose, or the depositor's remark. A selection: hits, their analogues and other compounds. The true share with any hit is near 9%. Calls follow the shape of the dose curve; as a rule, active = well fitted curve in the direction sought with a large enough effect; inconclusive = small, poorly fitted or top-dose-only effect, or another doubt; inactive = no such curve, though single readings can be large; an effect the other way counts as inactive or inconclusive.

SMILES	JMJD2A Tudor inh	12-LOX inh	BAZ2B block	G9a block	PLK1 PBD block	HP1b binding inh
O=C(O)c1ccc(Cl)c(I)c1	nt	i	nt	nt	nt	nt
CC(C(=O)Nc1cc(Cl)cc(Cl)c1)N1CCN(c2ccc(O)cc2)CC1 (stereo not drawn)	nt	20µM	nt	nt	nt	nt
C#CCOCCOCCOCCNc1nc(N2CCN(C(=O)[C@H](Cc3ccc(O)cc3)n3cc([C@@H](N)C(C)CC)nn3)CC2)nc(N2CCN(C(=O)[C@H](Cc3cc4ccccc4[nH]3)n3cc([C@@H](N)Cc4ccc(O)cc4)nn3)CC2)n1 (stereo partly drawn)	nt	nt	32µM	?	nt	nt
Cc1noc(C(=O)Nc2c(C)nn(Cc3ccccc3)c2C)c1Cl	i	i	i	?	i	i
Cc1ccc(CNC(=O)c2ccc3c(c2)CN(Cc2scnc2C)CCO3)cc1	nt	i	nt	nt	nt	nt
COc1ccc(NC(=O)CN2C(=O)NC(CC(C)C)C2=O)cc1S(=O)(=O)N1CCOCC1 (stereo not drawn)	i	i	i	i[2.33 µM]	i	i
COc1ccc(-c2ccn(-c3cccc(F)n3)n2)cc1	?	?	i	14µM	i	i
O=C(CSc1nc2c([nH]c3ccccc32)c(=O)n1-c1ccc(Cl)cc1)c1ccccc1	i	i	i	i	nt	i
CCOC(=O)c1[nH]c(C)c(CCC(=O)N2CCN(c3cccc(OC)c3)CC2)c1C	i	i	i	i	nt	i
O=C(O)c1ccc(NC(=O)c2ccccc2NC(=O)c2cccc(Br)c2)cc1	?	?	i	?	21µM	i
Oc1ccccc1N1CCN(c2nnnn2-c2ccccc2)CC1	?	i	i	nt	30µM	i
C/C=C/C(=O)Nc1nnc(C2CCCCC2)s1	i	i	i	?	i	i
O=C(COC(=O)c1ccccc1Oc1ccccc1)NCc1ccco1	56.2µM	?	28.2µM	44.7µM	?	?
COc1ccc(N2CCN(CCCNC(=O)c3cc(Nc4ccc(OC)cc4OC)nc4ccccc34)CC2)cc1	25µM	?	16µM	13µM	nt	?
CS(=O)(=O)N1CCc2ccc(NC(=O)C3CCCO3)cc2C1 (stereo not drawn)	i	i	i	79.4µM	i	i
Cc1ccccc1CN1CCC2(CC1)OC(=O)N(Cc1ccc(O)cc1)C2(C)c1ccccc1 (stereo not drawn)	nt	i	nt	nt	nt	nt
S=C(SSC(=S)N1CCOCC1)N1CCOCC1	nt	5.01µM	nt	nt	1.5µM	nt
COC(=O)c1cc(S(=O)(=O)N2CCOCC2)c(Cl)cc1N1CCOCC1	i	i	i	i	i	i
O=C(CNCc1ccccc1Cl)Nc1ccc(C(=O)N2CCCCC2)cc1	?	i	22µM	5.6µM	i	?
CCCC(=O)Nc1nnc(SCC(=O)N2CCCCC2)s1	71µM	?	i	18µM	?	?
Cc1cccc(OCCC(=O)OCC(=O)Nc2c(C)nn(-c3ccccc3)c2C)c1	i	nt	i	35µM	i	i
Cc1cc(/C=C2\SC(=S)NC2=O)c(C)n1-c1ccccc1	14µM	?	?	45µM	?	i
COc1ccc(CN2C(=O)COC[C@H]2C(=O)N2CCC(Cc3ccccc3)CC2)cc1	nt	i	nt	nt	nt	nt
CN(C)CCCN(Cc1cccc2ccccc12)Cc1cccc2ccccc12	nt	5.01µM	nt	nt	nt	nt
Cc1ccc(C(=O)CCC(=O)Nc2ncccc2C)cc1	i	?	i	i[12.7 µM]	i	i
SMILES	JMJD2A Tudor inh	12-LOX inh	BAZ2B block	G9a block	PLK1 PBD block	HP1b binding inh
CCn1c(Sc2nc(C)nc3scc(-c4cccs4)c23)n[nH]c1=O	i	i	i	45µM	i	i
O=C(Nc1cccc(-c2nc3cccnc3s2)c1)c1cccnc1Cl	i	i	i	i	?	i
Cc1ccc(SCC(=O)Nc2oc(C)c3c(C)n[nH]c(=O)c23)cc1C	i	?	i	i[12.7 µM]	i	i
Cc1sc2nc(CSCC(=O)N(C)CC(=O)Nc3ccc(F)cc3)[nH]c(=O)c2c1C	i	i	i	50µM	?	i
CCO[C@@H]1OC(C(=O)NC2CC2)=C[C@H](c2c[nH]c3ccccc23)[C@H]1CCCO	i	i	i	i	i	i
COc1ccc(C2=CC(c3ccc(OC)c(OC)c3)n3nnnc3N2)c(OC)c1 (stereo not drawn)	?	i	i	50.1µM	i	i
CCOc1ccc(N2CC(C(=O)NCc3ccco3)CC2=O)cc1 (stereo not drawn)	i	i	?	i	i	i
Nc1n[nH]c(N)c1N=Nc1ccc(Cl)cc1	35µM	i	45µM	i	i	i
CN(CC(=O)Nc1ccccc1C(F)(F)F)Cc1cc(Cl)cc2c1OCOC2	nt	i	nt	nt	nt	nt
CN(C)CCN(C(=O)c1ccc2ccccc2c1)c1nc2c(F)cc(F)cc2s1	?	?	i	50.1µM	i	i
Nc1[nH]c(C(=O)c2ccc(Br)cc2)c(-c2ccc(Cl)c(Cl)c2)c1C(=O)NCCc1c[nH]c2ccccc12	nt	i	nt	nt	nt	nt
O=C(NN1C(=O)/C(=C/C=C/c2ccco2)SC1=S)c1ccncc1	14µM	50µM	5.6µM	4µM	4.7µM	13µM
COc1ccc(Cl)cc1NC(=S)N(Cc1ccc(C(=O)O)cc1)Cc1ccc(OC)c(OC)c1	i	i	i	28.2µM	?	i
COc1ccc(S(=O)(=O)Nc2ccc(C)cn2)cc1	i	i	i	i	i	i
CC1CC(C)CN(S(=O)(=O)c2ccc(C(=O)Nc3nnc(-c4cccs4)o3)cc2)C1 (stereo not drawn)	i	i	?	i	?	i
COc1ccccc1C(=O)NNC(=O)C(=O)Nc1ccc(C)c(Cl)c1	i	i	i	i	30µM	i
Cn1c(=O)[nH]c(=O)c2c1nc(N1CCCC1)n2CC(O)COc1ccccc1 (stereo not drawn)	i	i	i	i	i	i
Cn1nnc2c[n+](CC(=O)c3ccc(Cl)cc3)cc(Br)c21	i	?	i	?	i	i
FC(F)(F)c1ccccc1/C=N/n1c(C2CCCCC2)n[nH]c1=S	?	?	i	8.9µM	27µM	i
COc1ccc(/C=C/C(=O)NC(=S)NNC(=O)Cc2cccs2)cc1OC	i	i	i	3.55µM	i	i
NC(=O)c1cccc2ccccc12	i	i	i	nt	i	i
CCn1c(=O)c(C(=O)NCCCO)c(O)c2ccccc21	28µM	i	nt	?	i	i
CCc1ccc(C(=O)N2CCC(C3CCNC3)CC2)cc1 (stereo not drawn)	nt	i	nt	nt	nt	nt
CCOC(=O)C1CCCCN1Cc1cccc(Oc2ccccc2)c1 (stereo not drawn)	i	14.1µM	i	i	i	i
CC(=O)c1cccc(NC(=S)N2CCN(S(=O)(=O)c3ccc(F)cc3)CC2)c1	i	i	i	28µM	?	i
OCCNc1ncnc2c1c(-c1ccccc1)c(-c1ccccc1)n2Cc1ccco1	56µM	?	50µM	18µM	i	i
Cc1cc(NC(=O)c2ccc(C#N)cc2)n(-c2ccccn2)n1	i	i	i	45µM	i	i
O=C(N/N=C/C1=C(N2CCOCC2)C(=C\c2ccccc2)/CC1)Nc1ccccc1	i	i	i	i	i	i
COc1ccccc1[C@@H]1CN(C(=O)c2cccnc2OC)C[C@H]1C(=O)O	nt	i	nt	nt	nt	nt
